The supplement of paper PMC6555819

What follows are sequences tested on PPARg:RXRa 30nM:10nM, anti-RXR (NR concentration 30 nM, RXRa partner concentration 10 nM) (assay: PBM binding z-score (relative to random genomic background probes); higher = stronger binding; sequences stand for … in GC…GCGATTGACAGCGTAGAATGAAGG).
Summary of the method: (§1)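 Custom Agilent 4×180K protein-binding microarrays carried double-stranded probes, each with a 34-nt variable region. These regions held direct-repeat seeds, single-nucleotide variants, half-site ablations and random human genomic background sequences. Ligand-free nuclear receptor dimers were incubated on the arrays for 1 h, antibodies against each partner (one per run) detected binding, and scanned fluorescence was regression-normalized. Binding z-scores take the random background probes as reference.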
In the case of ATTCGGAGGACAAAGGTCAGAGCTACGCCAGTGA, the PBM binding z-score is reported as 7.1. In the case of GGAACGAGGGCAAGTTGATGGCAGAGTTTGATGG, the PBM binding z-score is reported as -0.146. AGTCAAAGTTCACTAGGTCACGTAAGATTCAGCT gave a PBM binding z-score of 4.81. For TCTTGTAGATCAGGAGGTTAAGAAAGCTGGCCAA, the PBM binding z-score was 2.55. Sequence TAGCCTAGGTCAGATCGGTCCAGTATACGCTATA has a PBM binding z-score of -0.239. ATCTCTAGGTAACCAAGTTCAGGGAATGCCGAAC was tested, and the PBM binding z-score was 0.158. TCGAGTAGGTTAGGGGCGTTCAGAATGGCGTCGA was tested, and the PBM binding z-score was 0.846. TCATATAGGTAAACAGGGGAAAGTCCGTAAGTTA showed a PBM binding z-score of 3.92. In the case of ACTATTAGTTGAGACGAGGGCAACCTATAGGTTG, the PBM binding z-score is reported as 0.31. CCTACTGGGCCATCAGGCCATTGATATCAACGTT was tested, and the PBM binding z-score was 0.105. Work on TCTCGGAGCACACGAAGGTCAGAGCTTTCCAGAG yielded a PBM binding z-score of 1.04. ATCTCTAGGTAACCAAGTTCAATGAATGCCGAAC was tested, and the PBM binding z-score was 0.497. Sequence TGGATGAGGTTAAAGATCAGGGAACGTGGCGTCG has a PBM binding z-score of 3.49. Sequence CTCGAAAGGTCGGTTGAGGTGCGTATACGGATAA has a PBM binding z-score of 0.258. ATCGAAAGGTCGAGCTGAGTATAGAGAAAGGGAA showed a PBM binding z-score of 1.22. With ACAGACATGTGAGTGAAGGTAACTCAGCTGGACG the PBM binding z-score was -0.111. Sequence CAAACTAGGTCACGGAAGGTCAAAGTCGAATGAC has a PBM binding z-score of 7.26. TAGCATAGGTCATTGGGCCAGTATAGTACGCATC gave a PBM binding z-score of 1.75. AGTCAAAGTTCATCTAGGTAACGTATGATATGCT showed a PBM binding z-score of 3.52. AGAATGAGGTTAAGATGAGGGAAACAGAATACAT was tested, and the PBM binding z-score was 1.31. With CCTCCAAGGTCAATGCTAGGTCAGTGAAAGCATT the PBM binding z-score was 1.2. With TCGAGTAGGTTAGGGGCAGTCAGAATGGCGTCGA the PBM binding z-score was 0.558. ATCGAAAGGTCGACGAGGTGTGTATACACCGTTT gave a PBM binding z-score of 1.02. Sequence CCTACTGGGCCATTCAGAGGTCTTTGATCATATG has a PBM binding z-score of -0.397. ATCGAAACGTCGAGGTGAGTATAGAGAAAGGGAA showed a PBM binding z-score of 0.3. CCCAGCAGGCCAGGGTCACTCAAGCATTTCGCTT was tested, and the PBM binding z-score was -1.03. With CTTCCAAGGTCAATGCTAGGTCAGTGAAAGCATT the PBM binding z-score was 1.5. GGTACGAGGGCATTCGAGTTGATAGCATGGCGAT gave a PBM binding z-score of -0.638. In the case of TGTCAAAGTTCAAAGGTAACGTACGTATCCACAC, the PBM binding z-score is reported as 4.86. GGAACGAGAGCAAAGTTGATAGCATCTGTCGACG showed a PBM binding z-score of 3.13. GCTATTAGTTGAAAGGGCAACCAAATGATTCTCG showed a PBM binding z-score of 2.34. With ATATGTAGGTTACAACCGGGTCATTCAGGCTATG the PBM binding z-score was 3.03. TCTTGTAGATCAACAGGGGGTTAAGAAAGATCGA was tested, and the PBM binding z-score was 3.73. Work on CCTACTGGGCCAAAAAGCTCATTGATGCCGATAA yielded a PBM binding z-score of -0.429. For AGTCAAAGTTCAGGACGAGTTAACGTAAAGCACG, the PBM binding z-score was 2.21. For TGAATGAGGTTAAAGATTAGGGAACGTGGCGTCG, the PBM binding z-score was 2.32. CAAACTAGGTCCCGAAAGGTCAAAGTCGAATGAC showed a PBM binding z-score of 2.11. CCAAGTTGGTCAGGAGGTCACACACCGGATATGA gave a PBM binding z-score of 1.85. Work on AGTCAAAGTTCAGGACGATGTAACGTAAAGCACG yielded a PBM binding z-score of 1.92. Sequence GCAACGAGGGCAAAGTTGATAGCATCTGTCGACG has a PBM binding z-score of 4.83.

What follows are sequences tested on PPARg:RXRa 90nM:30nM, anti-RXR (NR concentration 90 nM, RXRa partner concentration 30 nM) in the same assay as above.
Summary of the method: as §1
ATTCGGAGGACAAAGGTCAGAGCTACGCCAGTGA showed a PBM binding z-score of 7.23. In the case of GGAACGAGGGCAAGTTGATGGCAGAGTTTGATGG, the PBM binding z-score is reported as 0.602. Work on AGTCAAAGTTCACTAGGTCACGTAAGATTCAGCT yielded a PBM binding z-score of 7.31. Sequence TCTTGTAGATCAGGAGGTTAAGAAAGCTGGCCAA has a PBM binding z-score of 2.11. TAGCCTAGGTCAGATCGGTCCAGTATACGCTATA showed a PBM binding z-score of 0.0897. For ATCTCTAGGTAACCAAGTTCAGGGAATGCCGAAC, the PBM binding z-score was 0.596. Sequence TCGAGTAGGTTAGGGGCGTTCAGAATGGCGTCGA has a PBM binding z-score of 1.56. With TCATATAGGTAAACAGGGGAAAGTCCGTAAGTTA the PBM binding z-score was 3.45. ACTATTAGTTGAGACGAGGGCAACCTATAGGTTG was tested, and the PBM binding z-score was -0.00139. For CCTACTGGGCCATCAGGCCATTGATATCAACGTT, the PBM binding z-score was 0.915. TCTCGGAGCACACGAAGGTCAGAGCTTTCCAGAG gave a PBM binding z-score of 0.995. For ATCTCTAGGTAACCAAGTTCAATGAATGCCGAAC, the PBM binding z-score was 0.824. With TGGATGAGGTTAAAGATCAGGGAACGTGGCGTCG the PBM binding z-score was 4.98. For CTCGAAAGGTCGGTTGAGGTGCGTATACGGATAA, the PBM binding z-score was 0.457. In the case of ATCGAAAGGTCGAGCTGAGTATAGAGAAAGGGAA, the PBM binding z-score is reported as 1.96. ACAGACATGTGAGTGAAGGTAACTCAGCTGGACG gave a PBM binding z-score of 0.163. With CAAACTAGGTCACGGAAGGTCAAAGTCGAATGAC the PBM binding z-score was 8.7. Sequence TAGCATAGGTCATTGGGCCAGTATAGTACGCATC has a PBM binding z-score of 3.7. AGTCAAAGTTCATCTAGGTAACGTATGATATGCT gave a PBM binding z-score of 5.74. AGAATGAGGTTAAGATGAGGGAAACAGAATACAT was tested, and the PBM binding z-score was 1.78. CCTCCAAGGTCAATGCTAGGTCAGTGAAAGCATT was tested, and the PBM binding z-score was 3.28. TCGAGTAGGTTAGGGGCAGTCAGAATGGCGTCGA was tested, and the PBM binding z-score was 1.36. Work on ATCGAAAGGTCGACGAGGTGTGTATACACCGTTT yielded a PBM binding z-score of 2.17. Work on CCTACTGGGCCATTCAGAGGTCTTTGATCATATG yielded a PBM binding z-score of -0.188. Sequence ATCGAAACGTCGAGGTGAGTATAGAGAAAGGGAA has a PBM binding z-score of -0.335. CCCAGCAGGCCAGGGTCACTCAAGCATTTCGCTT gave a PBM binding z-score of 0.0104. Sequence CTTCCAAGGTCAATGCTAGGTCAGTGAAAGCATT has a PBM binding z-score of 3.45. GGTACGAGGGCATTCGAGTTGATAGCATGGCGAT was tested, and the PBM binding z-score was 0.0723. Work on TGTCAAAGTTCAAAGGTAACGTACGTATCCACAC yielded a PBM binding z-score of 7.11. With GGAACGAGAGCAAAGTTGATAGCATCTGTCGACG the PBM binding z-score was 5.43. Sequence GCTATTAGTTGAAAGGGCAACCAAATGATTCTCG has a PBM binding z-score of 4.39. Work on ATATGTAGGTTACAACCGGGTCATTCAGGCTATG yielded a PBM binding z-score of 4.61. For TCTTGTAGATCAACAGGGGGTTAAGAAAGATCGA, the PBM binding z-score was 3.26. Sequence CCTACTGGGCCAAAAAGCTCATTGATGCCGATAA has a PBM binding z-score of 0.564. Sequence AGTCAAAGTTCAGGACGAGTTAACGTAAAGCACG has a PBM binding z-score of 4.17. TGAATGAGGTTAAAGATTAGGGAACGTGGCGTCG showed a PBM binding z-score of 4.36. In the case of CAAACTAGGTCCCGAAAGGTCAAAGTCGAATGAC, the PBM binding z-score is reported as 4.36. With CCAAGTTGGTCAGGAGGTCACACACCGGATATGA the PBM binding z-score was 2.97. AGTCAAAGTTCAGGACGATGTAACGTAAAGCACG gave a PBM binding z-score of 3.68. Work on GCAACGAGGGCAAAGTTGATAGCATCTGTCGACG yielded a PBM binding z-score of 6.51.
